Screening results as filed in PubChem BioAssay.
This is one part of a sample in which hits are shown more often than they occur.
Mac1 fbg enh: CD11b/CD18-fibrinogen binding enhancement; P05107+P11215; K562 CD11b/CD18 adhesion to fibrinogen, ATPlite luminescence; activation, % at 10 µM; 93,000 tested, 0.07% active; AID 1499;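 active = 10 µM primary screen giving 50% or more activity, confirmed by 40% or more on retest at that dose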
FAK blocker: blocks human focal adhesion kinase activity. biochemical FAK kinase activity assay. inhibition, %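 (tested at 7 µM)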. 97,000 tested, 0.84% active; in the data active = inhibition above about 19%;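 also: 0% = DMSO and 100% = reference compound high control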
CD11b adhes inh: inhibitors of human CD11b/CD18 binding to fibrinogen. K562 CD11b/CD18 adhesion to fibrinogen, ATPlite luminescence; Mn2+ added to activate the integrin. inhibition, % at 10 µM. 93,000 tested, 0.54% active;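 active = primary inhibition of 50% or more at 10 µM, then 40% or more on retest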
DAT uptake mod: modulates human dopamine transporter uptake under cocaine; Q01959; LLC-PK1 hDAT cells, [14C]-dopamine uptake with cocaine IC80; actives deviate in either direction; B-score at 10 µM; 110,000 tested, 1.3% active; AID 449768;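 active = Z score or B-score, a plate-position-corrected score, falls beyond the plate's 99.7% confidence bounds, in either direction; inactive = both scores lie inside the 99.7% bounds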;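 also: scored against the spread of the other compound wells on the same plate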
D1 allo mod: D1 dopamine receptor (human) allosteric modulation. HEK293 D1, CRE-luciferase, dopamine EC30 potentiation; actives deviate in either direction. 58,000 tested, 5.9% active. B-score at 10 µM;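 active = luminescence count or its row- and column-corrected plate score outside the 99.7% band of the plate's sample wells, on either side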
Target sequence (P21728 whole entry, looked up): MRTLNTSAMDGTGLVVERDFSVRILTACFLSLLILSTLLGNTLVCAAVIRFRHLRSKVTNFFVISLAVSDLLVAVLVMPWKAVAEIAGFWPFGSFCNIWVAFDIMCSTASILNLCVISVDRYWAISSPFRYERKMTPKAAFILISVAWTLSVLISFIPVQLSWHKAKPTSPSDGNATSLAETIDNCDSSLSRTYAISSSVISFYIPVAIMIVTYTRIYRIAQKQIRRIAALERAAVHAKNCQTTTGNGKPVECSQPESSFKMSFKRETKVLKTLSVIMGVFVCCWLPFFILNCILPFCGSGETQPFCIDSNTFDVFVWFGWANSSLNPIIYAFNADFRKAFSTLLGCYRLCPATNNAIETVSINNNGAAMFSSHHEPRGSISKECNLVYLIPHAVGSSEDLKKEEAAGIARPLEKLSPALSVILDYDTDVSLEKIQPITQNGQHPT
PTK2B oligo ant: blocks oligomerization of human Pyk2 in cells. z-score (the deposit names both 25 µM and 10 µM). 99,000 tested, 0.83% active. Q293 cells, Pyk2 FERM NanoBiT luminescence; active compounds read low. Q14289. AID 1347419;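 active = Z-score of -3 or lower, scaled per plate to the spread of control and sample wells; inactive = z-score above -3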;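 also: negative z-score means lost luminescence so less FERM oligomerization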
Active calls of the source: *; x = not tested or not shown.

SMILES	Mac1 fbg enh	FAK blocker	CD11b adhes inh	DAT uptake mod	D1 allo mod	PTK2B oligo ant
CCOC(=O)N1CCC(N2Cc3cccc(C(=O)Nc4ccc(F)cc4)c3C2=O)CC1	x	-0.7	x	0.0334	x	-0.38
Cc1ccc(-c2noc(COc3ccc4c(c3)OCO4)n2)cc1	x	-0.9	x	-0.699	x	0.42
Cc1cc(C)c(N=C2CCCN2Cc2ccccc2)c(C#N)c1	x	0.5	x	3*	x	-1.62
COCCN1C(=O)c2ccccc2C(C(=O)Nc2ccc3c(c2)OCCO3)C1c1ccc(F)cc1 (configuration not stated)	x	2.4	x	0.557	x	-3.36*
O=P(O)(O)CCP(=O)(c1ccccc1)c1ccccc1	3.9	-5.4	-6.1	-2.49*	x	1.27
Cc1cccc(-n2c(SCC(=O)Nc3ccc4c(c3)OCO4)nnc2-c2ccoc2C)c1	-1.1	-2.4	2.7	0.954	-3.36*	-2.6
CCc1nc(SCC(=O)Nc2sc(C)c(C)c2C(=O)OC)c2ccccc2n1	-1.9	15.0	-11.7	0.0659	x	x
N#CC(C(=O)Nc1cccc(Cl)c1)=C1Nc2ccccc2N1	24.4	2.1	14.9	-0.707	-1.01	-1.17
Cc1cccc(C)c1NC1=NC2(CCCCC2)N=C(N)N1	-5.9	-2.7	3.0	0.00228	1.15	1.79
COc1ccc(N2CCN(C(c3ccccc3OC)c3nnnn3Cc3ccco3)CC2)cc1 (configuration not stated)	-1.2	-4.5	12.3	0.942	-0.459	-3.22*
CC1CCc2nc(NC(=O)c3ccco3)sc2C1 (configuration not stated)	-5.5	x	52.3	0.642	-7.5*	-1.32
O=C(CCCc1ccccc1)Nc1cccnc1	0.1	-0.4	-6.9	x	x	0.61
Cc1nc(CS(=O)c2ccc(Cl)cc2)cc(NCc2ccc(Cl)cc2Cl)n1 (configuration not stated)	2.4	4.0	-21.2	2.65*	x	0.91
O=C(Nc1nc2ccccc2n1CCOc1ccc(Cl)cc1)c1ccco1	-0.5	4.8	-4.0	-0.697	-0.098	x
O=C(COc1ncnc2c(Cl)cc(Cl)cc12)NCCC1=CCCCC1	31.5	0.6	-21.5	0.0904	x	-0.01
C#Cc1ccc([C@H]2C=C(C(=O)N3CCN(Cc4ccccc4)CC3)O[C@@H](OCC)[C@@H]2CCCO)cc1	x	x	x	2.69*	x	x
CCOc1ccc2nc3c(cc2c1)CN(CCCO)C(=NCCOC)S3	3.2	6.3	-5.4	1.25	0.0177	-0.91
Cc1cc(C)cc(C(=O)N2CC(=O)Nc3ccccc32)c1	0.9	1.0	13.6	-3.29*	x	-0.36
Cc1cccc2cc(C#N)c(N3CCN(C)CC3)nc12	-5.5	-4.1	-3.2	0.788	-2.21*	-0.04
COc1cc([N+](=O)[O-])ccc1NC(=O)CCCOc1cc(C)ccc1C	7.7	x	16.4	x	x	x
COc1ccc(S(=O)(=O)N(CC(=O)N/N=C/c2cccs2)c2cc(C)cc(C)c2)cc1OC	4.5	-1.3	-24.4	0.983	x	-3.04*
C=CCn1c(=O)c2c3c(sc2n2c(Nc4ccccc4)nnc12)CCCC3	-1.7	1.7	-5.2	0.477	x	-3.72*
COc1cc2c(cc1OC)C1(Nc3c-2c(-c2ccccc2)nn3-c2ccccc2)C(=O)Nc2ccccc21 (configuration not stated)	7.8	4.8	-15.2	0.947	x	-3.18*
O=C(c1cccc(COc2cccc3ccccc23)c1)N1CCCC1	x	0.9	x	3.68*	x	-1.28
COc1ccc(C2N3CC4(C)CN2CC(C)(C3)C4O)cc1 (configuration not stated)	-0.8	-0.5	6.3	-0.00517	0.951	x
SMILES	Mac1 fbg enh	FAK blocker	CD11b adhes inh	DAT uptake mod	D1 allo mod	PTK2B oligo ant
Cc1ccnc(N/C=C(\C#N)c2nc(-c3cccc(Br)c3)cs2)c1	60.9	-1.2	-36.9	0.436	x	-0.31
CC1CCCN(c2nc3nonc3nc2N2CCCC(C)C2)C1 (configuration not stated)	x	2.2	x	-0.696	x	-1.25
COc1ccc(Cl)cc1N1C(=O)/C(=C\c2sccc2C)N=C1SCC(=O)NC1CC1	-6.3	3.0	-1.1	-0.715	x	-2.57
COc1ccc(C(=O)c2ccc(Cl)cc2)cc1	-0.4	0.1	-5.1	0.473	x	0.4
Cc1csc(SCCn2c(N3CCN(c4ccccc4)CC3)nc3c2c(=O)[nH]c(=O)n3C)n1	4.6	-1.9	10.2	0.428	-0.659	-0.19
O=C(NCc1ccncc1)C1CCCCC1	-3.6	1.0	60.6	-7.99*	x	0.33
Cc1ccc(CNc2nc(N)c([N+](=O)[O-])c(Nc3ccc(F)cc3)n2)cc1	-1.0	2.9	-3.1	-11.2*	x	1.26
Cc1ccc(O)c(-c2cc(C(F)(F)C(F)F)[nH]n2)c1	-5.5	2.8	4.9	-0.0445	0.681	-1.68
CCN(CC)c1ccc(C2C3CCCCC3(O)CCN2CC(=O)N2CCCCC2)cc1 (configuration not stated)	4.5	2.7	6.0	-7.85*	-0.776	-0.03
N#Cc1ccccc1N=C1CCCN1Cc1ccccc1	-2.6	2.6	-5.4	-1.22	-0.258	-0.43
CCNC(=O)n1nccc1C(C)Oc1ccc(Cl)cc1 (configuration not stated)	x	-0.2	x	-0.285	x	-0.28
O=[N+]([O-])c1nn(-c2ccc3c(c2)OCCO3)n(O)c1=Nc1ccc(Cl)cc1	x	2.9	x	-0.779	x	-3.44*
O=c1[nH]c(=O)n(C2CCCO2)cc1F (configuration not stated)	x	x	x	-0.522	x	x
O=C(CSc1nnc(-c2ccc(F)cc2)o1)Nc1ccccc1N1CCOCC1	x	3.0	x	3.34*	x	0.23
COc1ccc(C2C3=C(CCCC3=O)Nc3nc4ccccc4n32)cc1OC (configuration not stated)	x	-1.5	x	x	1.55	x
O=C(Nc1nnc(-c2ccc3c(c2)CCCC3)o1)C1COc2ccccc2O1 (configuration not stated)	2.2	-4.5	3.2	0.312	-0.454	x
CN(Cc1cccs1)c1ncnc2sccc12	-7.5	12.1	88.6*	-0.884	2.94	0.41
CC(C)Cc1cc(C(=O)Nc2ccc(F)cc2F)no1	-1.3	x	11.8	0.073	-1.55	x
CCOc1ccc(OCCSc2nnnn2-c2ccccc2)cc1	-2.3	-0.5	28.3	0.0627	x	-4.09*
COc1cccc(N2CCN(Cc3nc(N)nc(Nc4ccccc4OC)n3)CC2)c1	x	-3.2	x	0.142	1.66	0.61
CCOC(=O)C(O)(CC(=O)c1ccc(OC)cc1)C(F)(F)F (configuration not stated)	x	0.1	x	-8.8*	x	-0.77
O=C(N/N=C1/CCCc2ccccc21)C(c1ccccc1)c1ccccc1	-4.9	-5.8	2.5	-0.207	x	0.07
CCOc1ccc(S(=O)(=O)Nc2ccc(Cl)cn2)c(C)c1C	-0.1	-2.5	-11.1	0.686	-2.56*	-1.65
O=C(Nc1ccnc(-c2cccnc2)n1)c1cccc(Cl)c1Cl	x	15.3	x	0.259	x	-0.28
CCOC(=O)c1nnc(-c2ccc(C)cc2)nc1Oc1ccc(Cl)cc1Cl	x	1.6	x	-2.69*	x	0.98
O=C(Nc1cccc(C(F)(F)F)c1)c1cccnc1	1.8	-0.3	-6.0	0.0126	-0.703	0.32
